Measurements as given in PubChem BioAssay (NCI).
Compounds without any hit were thinned out: in the full panel of roughly 83,000, 20% have a hit.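 Assay: single dose, 48 h. Readout: percent growth (0 = no net growth; negative = cell death). Active: <10.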 Calls of active or inactive are those of the source.

Tested on: HL-60(TB) leukemia
Assay: NCI-60 one-dose screen, 48 h (100 = growth as untreated, 0 = no growth, -100 = all killed)
Settings: 10 µM unless noted

Structure (SMILES)	growth
CC(=O)OC[C@H]1OC(Sc2sc(C(=O)c3ccc(C)cc3)c(N)c2-c2nc3ccccc3s2)[C@H](OC(C)=O)[C@@H](OC(C)=O)[C@@H]1OC(C)=O (some centres undefined)	80% (inactive)
COc1cc(NC(=O)C2=C(N3CCOCC3)/C(=C/c3ccc(Cl)cc3)CC2)cc(OC)c1OC	21.6% (inactive)
COC(=O)[C@]12CC[C@@H](C)[C@H](C)[C@@H]1C1=CC[C@@H]3[C@@]4(C)C[C@@H](O)[C@H](O)[C@@](C)(CO)[C@@H]4[C@H](O)C[C@@]3(C)[C@]1(C)CC2	-27.4% (active)
O=C(/C=C/c1ccccc1)Nc1ncc(Cc2ccccc2)s1	-45.3% (active)
